Compound activity (PubChem)
Compounds with a hit are over-represented: about 1.6% of the library has one in this group of screens.
KCNQ2 enhance: potentiators of rat KCNQ2 potassium channel | B-score at 10 µM | Potassium voltage-gated channel subfamily KQT member 2 (Rattus norvegicus), O88943 | AID 2239, 2010 | CHO-K1 KCNQ2, FluxOR thallium flux fluorescence; stronger effect = higher value | actives 0.54% (n = 310,000);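 active = fluorescence ratio B-score at least 3 SD of library B-scores, with initial fluorescence B-score within 3 of them, cut at about 5.3 in these data; same plate scores as AID 2156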;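 also: B-score of peak minus minimum over baseline fluorescence ratio after K+ and Tl+ stimulus; positive B-score means potentiation of KCNQ2 with more thallium influx and brighter signal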
KCNQ2 inh: rat KCNQ2 potassium channel inhibitors, primary screen, cell-based, CHO-K1, FluxOR thallium flux, B-score | Potassium voltage-gated channel subfamily KQT member 2 (Rattus norvegicus), O88943 | 20 min; stronger effect = lower value | B-score at 10 µM | actives 1.1% (n = 310,000) | AID 2156, 2009;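 active = fluorescence ratio B-score at most minus 3 library SDs, with starting brightness B-score within 2 library SDs, cut at about -5.5 in these data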
KCNQ2 block conf: rat KCNQ2 potassium channel inhibitors, confirmation, cell-based, thallium flux. shares compounds with KCNQ2 inh. KCNQ2-expressing cells, inhibition; stronger effect = lower value. activity change, negative = inhibition, % at 10 µM. actives 57% (n = 1,000);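 also: 0% = vehicle wells and values are ratio percent relative to vehicle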
KCNQ1 spec: human KCNQ1 channel inhibition, counter-screen for KCNQ2 inhibitor project, cell-based, FluxOR thallium flux | shares compounds with KCNQ2 inh | KCNQ1-expressing cells, FluxOR thallium flux fluorescence; stronger effect = lower value | activity change, negative = inhibition, % at 10 µM | actives 15% (n = 1,000) | AID 493026, 2011;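 active = activity change at least 3 SD of negative controls below their mean in both duplicate wells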;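 also: CHO cells stably transfected with KCNQ1 and depolarized by potassium stimulus; peak minus minimum fluorescence over baseline after thallium addition; 0% = vehicle negative control and -100% = blank without thallium stimulus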
Target sequence (P51787 whole entry, looked up): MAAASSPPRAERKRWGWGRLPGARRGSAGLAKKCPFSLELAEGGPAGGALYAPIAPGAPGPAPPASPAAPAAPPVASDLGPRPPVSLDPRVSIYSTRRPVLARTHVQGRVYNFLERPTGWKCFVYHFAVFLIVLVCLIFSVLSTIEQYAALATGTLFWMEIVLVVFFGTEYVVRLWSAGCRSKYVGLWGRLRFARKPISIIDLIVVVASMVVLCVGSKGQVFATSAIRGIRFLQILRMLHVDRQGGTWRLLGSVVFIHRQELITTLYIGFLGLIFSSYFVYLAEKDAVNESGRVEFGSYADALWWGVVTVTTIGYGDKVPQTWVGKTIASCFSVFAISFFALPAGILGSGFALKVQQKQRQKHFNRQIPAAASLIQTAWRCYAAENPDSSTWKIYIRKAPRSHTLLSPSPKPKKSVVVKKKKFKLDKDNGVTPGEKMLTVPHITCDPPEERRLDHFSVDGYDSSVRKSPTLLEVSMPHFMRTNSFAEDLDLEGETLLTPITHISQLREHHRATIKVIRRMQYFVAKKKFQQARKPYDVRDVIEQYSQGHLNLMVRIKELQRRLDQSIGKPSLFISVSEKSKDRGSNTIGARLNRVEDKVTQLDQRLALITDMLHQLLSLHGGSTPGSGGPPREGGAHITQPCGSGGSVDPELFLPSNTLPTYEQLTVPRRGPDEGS
CHO Tl ctr: thallium flux change in parental CHO cells, counter-screen for KCNQ2 inhibitor project. activity change, % at 10 µM. shares compounds with KCNQ2 inh. stronger effect = lower value. actives 14% (n = 1,000);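 also: 0% = vehicle negative controls with stimulus buffer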
KCNQ2 patch conf: rat KCNQ2 channel inhibitors, confirmation, cell-based, automated patch clamp, single concentration; shares compounds with KCNQ2 inh; KCNQ2-expressing cells, automated patch clamp current; calls only at 10 µM; actives 49% (n = 550); AID 588531, 2011
Active calls of the source: *; i = inactive; . = not tested or not shown; + = active, no number. Unless noted, no rule for the calls is given here.

SMILES	KCNQ2 enhance	KCNQ2 inh	KCNQ2 block conf	KCNQ1 spec	CHO Tl ctr	others
O=C(Cc1ccc(Cl)c(Cl)c1)Nc1ccccc1N1CCOCC1	0.67	i	.	.	.
O=C(Nc1cccc(Cl)c1)N1N=CCC1c1ccccc1 (centres undefined)	-6.15	-6.15*	.	.	.
COc1ccc(Br)cc1CN(C)C(=O)c1ccccc1OCc1c(C)noc1C	-8.57	-8.57*	i	i	i
O=C1CC(N2CCN(C3CC(=O)N(CCc4ccccc4)C3=O)CC2)C(=O)N1CCc1ccccc1 (centres undefined)	0.42	i	.	.	.
CN(CC(=O)Nc1ccc([N+](=O)[O-])cc1Br)Cc1c(F)cccc1Cl	-11.2	-11.2*	i	i	i
Cn1cnnc1SCCC(=O)Nc1ccccc1	-8.26	-8.26*	i	i	i
COc1ccc(N2Cc3ccccc3/C2=N\C(=O)Nc2ccccc2)cc1	-7.11	-7.11*	-27.5%*	i	i	KCNQ2 patch conf=+
Cc1ccc(NC(=O)N2N=C(c3ccc(F)cc3)CC2c2ccc(F)cc2)cc1 (centres undefined)	-7.92	-7.92*	i	i	i
CCCc1nnc(NC(=O)CCC(=O)N2CCCCC2)s1	0.22	i	.	.	.
CC(=O)Nc1ccc([N+](=O)[O-])c(CS(=O)(=O)c2ccc(C)cc2)c1[N+](=O)[O-]	0.02	i	.	.	.
CCCc1nc2oc3c(Cl)ncnc3c2c2c1CCCC2	0.39	i	.	.	.
CN(C)c1cc(N/N=C/c2ccc(Cl)cc2)nc(N(C)C)n1	-8.56	-8.56*	i	i	i
COc1ccc(-c2cc(C(=O)N3CCCC3)c3ccccc3n2)cc1	.	i	.	.	.
Cc1sc(-n2c(C)ccc2C)c(C#N)c1C	.	i	.	.	.
CCN(CC(=O)NCc1ccc(F)cc1)C(=O)CN1CCN(c2cc(Cl)ccc2C)CC1	-9.54	-9.54*	-26.5%*	i	i	KCNQ2 patch conf=+
CCN(C(=O)Cn1c(=O)oc2ccccc21)C1CCS(=O)(=O)C1 (centres undefined)	.	i	.	.	.
CC(C)CC(=O)NC(Nc1ccccc1F)C(Cl)(Cl)Cl (centres undefined)	.	i	.	.	.
CC(=O)c1ccn(S(=O)(=O)c2ccc(Cl)cc2)c1	0.48	i	.	.	.
COc1c(Cl)cc(Cl)cc1CNCc1ccccc1	.	i	.	.	.
COc1ccc(C(=O)C/C(=C\C(=O)c2ccc(C)cc2)c2ccccc2)cc1	-7.67	-7.67*	i	i	i
O=[N+]([O-])c1cccc2nc(-c3ccccc3)c(-c3ccccc3)nc12	-7.64	-7.64*	-28.0%*	i	i	KCNQ2 patch conf=i
COc1ccc(Cl)cc1NC(=S)NCCc1ccc(F)cc1	-8.68	-8.68*	-36.5%*	-34.0%*	-30.5%*	KCNQ2 patch conf=+
Cc1cc(C)c2nc(N3CCCC(C(=O)NCCCN4CCOCC4)C3)sc2c1 (centres undefined)	.	i	.	.	.
CC(=O)Nc1ccc(OC(=O)c2c(-c3ccccc3Cl)noc2C)cc1	.	i	.	.	.
CCn1c(C(=O)N2CCc3ccccc3C2)cc2oc3ccccc3c21	-6.82	-6.82*	-44.5%*	-52.0%*	-43.5%*
SMILES	KCNQ2 enhance	KCNQ2 inh	KCNQ2 block conf	KCNQ1 spec	CHO Tl ctr	others
CCOc1ccc(-c2nc(C#N)c(N3CCOCC3)o2)cc1	1.41	i	.	.	.
CCc1ccccc1NC(=O)Nc1cnccn1	0.17	i	.	.	.
COCC(=O)NC1CCCCCC1	.	i	.	.	.
CC(C)(C)c1ccc(OCC(=O)N/N=C/C2CC=CCC2)cc1 (centres undefined)	1.71	i	.	.	.
CNC(=O)CN(c1cc(OCCOC)c(Cl)cc1Cl)S(=O)(=O)c1ccc(OC)cc1	.	i	.	.	.
C=CCn1c(O)c(N=NC(=S)Nc2ccc(OC)cc2)c2ccccc21	3.98	i	.	.	.
CCn1c(COc2cccc3ccccc23)nnc1SCC(=O)OC1CCCCC1	-8.55	-8.55*	i	i	i
Cc1cccc(C)c1OCC(O)CN(Cc1ccccc1O)C1CCCCC1 (centres undefined)	-8.39	-8.39*	-41.0%*	-43.0%*	-35.5%*	KCNQ2 patch conf=+
c1ccc(CSc2nnc(-c3ccco3)n2Cc2ccco2)cc1	.	i	.	.	.
Cc1ccc(C(=O)c2c(NC(=O)c3ccccc3C)sc(C)c2C)cc1	-10.6	-10.6*	-27.5%*	i	i	KCNQ2 patch conf=i
COc1cccc(OCCn2c(C)c(/C=N/n3cnnc3)c3ccccc32)c1	0.28	i	.	.	.
COc1ccc(S(=O)(=O)N2CCCC(C(=O)NCC3CCCO3)C2)cc1Cl (centres undefined)	0.04	i	.	.	.
Cc1nc2ccccc2c(=O)n1CCN1CCOCC1	.	i	.	.	.
COc1ccc2nc(NC(=O)Nc3cccc4ccccc34)sc2c1	.	i	.	.	.
COc1ccccc1OCCNC(=O)CNC(=O)c1ccc2c(c1)OCO2	0.26	i	.	.	.
Clc1ccc(/C=N/NC(=Nc2ccccc2)c2ccccn2)c(Cl)c1	-8.19	-8.19*	-27.5%*	i	i	KCNQ2 patch conf=+
O=C(NCc1ccc2c(c1)OCO2)c1nc(S(=O)(=O)Cc2ccccc2)ncc1Cl	.	i	.	.	.
O=C(NCCc1ccccc1)c1ccc([N+](=O)[O-])cc1	.	i	.	.	.
O=C(Cn1nnc(-c2ccc3c(c2)OCO3)n1)NCc1ccccc1	0.11	i	.	.	.
O=C(CN1CCOCC1)c1c[nH]c2ccccc12	1.53	i	.	.	.
COc1cccc(CN(C)CC(=O)NCc2ccc(C)cc2)c1	.	i	.	.	.
Cc1cc(Cl)ccc1OC(C)C(=O)NCCCCc1ccccc1 (centres undefined)	-7.29	-7.29*	-31.5%*	i	i	KCNQ2 patch conf=+
CCCCN(CC)CCNC(=O)c1cc2c(-c3ccc(Cl)cc3)nn(C)c2s1	-8.41	-8.41*	-35.0%*	i	i	KCNQ2 patch conf=i
O=C(Nc1ccccc1-c1ccccc1)NC1CC2CCCC(C1)N2CCc1ccccc1 (centres undefined)	.	i	.	.	.
Cc1cc(N/N=C/c2ccc(O)cc2)c2cccc(C)c2n1	1.1	i	.	.	.
SMILES	KCNQ2 enhance	KCNQ2 inh	KCNQ2 block conf	KCNQ1 spec	CHO Tl ctr	others
COc1ccccc1N(C(=O)Cn1nnc(-c2ccc(C)o2)n1)C(C(=O)NC1CCCC1)c1ccncc1 (centres undefined)	0.65	i	.	.	.
Cn1c2c(c(=O)n(C)c1=O)CN(CCc1ccccc1)CN2	0.02	i	.	.	.
Cc1ccc(-c2nnn(CC(=O)N(CCO)C(C(=O)NC3CCCC3)c3ccc(F)cc3)n2)o1 (centres undefined)	.	i	.	.	.
O=C(/C=C/c1ccc(Cl)cc1)N(Cc1ccccc1)c1ccccn1	-8.26	-8.26*	-31.0%*	i	i	KCNQ2 patch conf=+
Clc1cccc(Cl)c1CSc1cc2c(nn1)-c1ccccc1CC2	-8.52	-8.52*	i	i	i
CCOC(=O)c1cc(-c2csc(COc3ccc(Cl)cc3)n2)on1	1.57	i	.	.	.
